Screening results: PubChem BioAssay, National Center for Advancing Translational Sciences (NCATS)
Rows were chosen to be rich in hits. Some 18% of all compounds tested hit in one or more screens of this group.
CtBP-E1A blk: blocks the CtBP interaction with E1A; AlphaScreen GST-E1A/His-CtBP binding, 1536-well; active compounds read low; activity change, % (concentration not given with the values); 340,000 tested, 0.49% active; AID 651724; in the data active means activity change below about -65%; inconclusive means mostly about -30% to -63%
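AlphaScreen with 125 nM GST-E1A and 125 nM His-CtBP (5X stocks) in Tris pH 8.0, 300 mM NaCl, BSA, Tween 20, TCEP. Compounds preincubated 2 h at 37 deg C, then glutathione donor/nickel acceptor beads added for 1 h at 37 deg C in dark.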
Six1-Eya2 blk: blocks human Six1 binding to Eya2 | 360,000 tested, 0.56% active | Q15475+O00167 | AlphaScreen GST-Six1/His-Eya2 binding, biochemical; active compounds read low | AID 651725 | activity change, % (no concentration beside the values); in the data active means activity change below about -65%; inconclusive means mostly about -30% to -63%
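Six1/Eya2 binding was read as AlphaScreen signal after compounds were pinned into GST-Six1 plus His-tagged Eya2 (5X stock 250/500 nM) in pH 8.0 Tris/NaCl/TCEP buffer, beads added, then incubated 1 h, 37 C, dark.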
TDP1 cell noCPT: qHTS for Inhibitors of human tyrosyl-DNA phosphodiesterase 1 (TDP1): qHTS in cells in absence of CPT; DT40 Tdp1-/- hTDP1 cells, no CPT, ATP luminescence, 48 h; Potency, µM (highest dose often 46.2 µM), without a hit: top-dose activity change, negative = growth inhibition, usual class: inhibitors; 420,000 tested, 15% active; further: potency means the concentration at half of the fitted maximal effect; nearly all actives have a fitted effect of over 55% in size
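DT40 Tdp1-/-;hTDP1 cells, no CPT (DMSO vehicle only), 400 cells/well; compounds pin-transferred; ≥48 hr, 37 °C; CellTiter-Glo 30 min RT dark, luminescence read.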
TDP1 block: blocks human tyrosyl-DNA phosphodiesterase 1; Q9NUW8; recombinant TDP1, AlphaScreen DNA substrate cleavage; 350,000 tested, 0.28% active; AID 485290; Potency, µM (doses to about 130 µM), inactives show at the highest dose activity change, negative = inhibition, actives largely listed as inhibitors; further: potency means the concentration at half of the fitted maximal effect; nearly all actives have a fitted effect of over 40% in size
Target sequence (Q9NUW8 whole entry, looked up): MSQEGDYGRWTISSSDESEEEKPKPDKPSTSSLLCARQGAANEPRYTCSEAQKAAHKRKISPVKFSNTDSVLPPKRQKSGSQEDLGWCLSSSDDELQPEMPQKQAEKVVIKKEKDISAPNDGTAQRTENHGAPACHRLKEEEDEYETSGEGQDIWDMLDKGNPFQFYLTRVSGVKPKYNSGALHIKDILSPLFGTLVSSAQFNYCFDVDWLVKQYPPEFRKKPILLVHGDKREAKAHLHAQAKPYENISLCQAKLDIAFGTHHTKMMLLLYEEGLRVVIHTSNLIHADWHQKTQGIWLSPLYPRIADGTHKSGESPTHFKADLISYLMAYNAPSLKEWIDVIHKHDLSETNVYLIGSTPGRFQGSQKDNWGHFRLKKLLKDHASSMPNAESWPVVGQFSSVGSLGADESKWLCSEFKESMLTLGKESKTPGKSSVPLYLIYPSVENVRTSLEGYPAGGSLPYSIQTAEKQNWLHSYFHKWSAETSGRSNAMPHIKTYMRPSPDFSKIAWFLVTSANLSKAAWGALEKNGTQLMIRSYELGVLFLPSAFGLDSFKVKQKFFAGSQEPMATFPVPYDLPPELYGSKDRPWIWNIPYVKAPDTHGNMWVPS
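Signal: AlphaScreen proximity between streptavidin donor and anti-FITC acceptor beads on intact substrate. Reaction: Tdp1 1 nM, substrate 15 nM final, 5 min RT after 15 min compound preincubation.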
IL1B secr inh: blocks inflammasome-driven IL-1 beta release. AID 743279. THP-1 LPS/ATP IL-1B secretion, AlphaLISA, 16 h; active compounds read low. activity change, % at 57.5 µM. 360,000 tested, 4.7% active; in the data active means activity change below about -50%; inconclusive means mostly about -30% to -49%
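THP-1 cells pretreated 1 hr with compounds (up to 57.5 uM final), then stimulated with LPS (250 ng/mL final) plus ATP (1.25 mM final); secreted IL-1B measured by AlphaLISA after 16 hr, decreased signal indicating inhibition.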
TDP1 cell CPT: growth inhibition of DT40 Tdp1-/-;hTDP1 cells with camptothecin (screen for TDP1 inhibitors) | chicken DT40 Tdp1-/-;hTDP1 cells + 20 nM CPT, ATP luminescence, 48 h | 420,000 tested, 12% active | Potency, µM (doses to about 46.2 µM), inactives show top-dose activity change, negative = growth inhibition, usual class: inhibitors; further: potency means the concentration at half of the fitted maximal effect; nearly all actives have a fitted effect of over 55% in size
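Chicken DT40 Tdp1-/- cells complemented with human TDP1, 400 cells/well, exposed to compounds plus 20 nM camptothecin for at least 48 h at 37 C; viability read as ATP content by CellTiter-Glo luminescence.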
Starred values were filed as active, the others as inactive; i = inactive; ? = inconclusive; . = no result shown; [ ] = another dose, or the depositor's remark. Unless noted, the call rests on the fitted dose curve; in most records, active means well fitted curve in the direction sought with a large enough effect; inconclusive means small, poorly fitted or top-dose-only effect, or another doubt; inactive means no such curve, though single readings can be large; an effect the other way counts as inactive or inconclusive. On the % scale 0 is the no-effect control and ±100 the full control effect.

SMILES	CtBP-E1A blk	Six1-Eya2 blk	TDP1 cell noCPT	TDP1 block	IL1B secr inh	TDP1 cell CPT
COc1ccc(N2CCN(c3ccc(S(=O)(=O)N(C(C)C)C(C)C)cn3)CC2)cc1	-1	-4	7.3µM*	.	6	4.6µM*
CC(=O)Nc1ccc(OCc2nnc(-c3ccc(Cl)cc3)o2)cc1	2	6	-23%	-3%	102	-14%
Cc1nc(NC(=O)c2ccccc2)sc1-c1cc(C(=O)N2CCOCC2)nn1Cc1ccccc1	-3	4	-18%	.	-3	21µM*
C[C@@H]1CCC(=O)N(CC[C@H](Sc2ccccc2)c2ccccc2)CC1	.	10	13µM*	.	0	13µM*
COc1ccc(SC[C@H](Cc2ccccc2)N2CC[C@@H](O)CCC2=O)cc1	5	-3	?	-4%	14	?
CCCOc1ccc(-c2nc(N3CCCCC3)c3ccccc3n2)cc1	.	.	-19%	3%[12.3 µM]	.	-5%
O=C(C1CC1)N1CCc2cc(Br)cc(S(=O)(=O)NCCCN3CCCCC3)c21	-1	-29	-18%	2%	-11	-11%
O=S(=O)(c1ccc(OCC(O)CNC23CC4CC(CC(C4)C2)C3)c(Cl)c1)N1CCOCC1 (configuration not stated)	0	-5	16µM*	5%	-78*	?
Cc1nc2sc(C)c(C)n2c(=O)c1S(=O)(=O)N1CCN(c2ccccc2F)CC1	.	.	?	0%	.	-28%
Cc1ccc(C2CC2c2n[nH]c(=S)n2-c2cccc(C)c2)cc1 (configuration not stated)	.	-19	16µM*	9%	38	?
CC(C)(C)c1ccc(C(=O)Nc2ccc3c(c2)C(=O)NC3=O)cc1	7	1	-8%	.	-3	-4%
Cc1cc(=O)oc2cc(NC(=O)c3cccc(Br)c3)ccc12	3	7	?	.	-11	?
C=Cn1c(C(=O)O)ccc1-c1ccc(CC)cc1	.	-2	2%	7%	0	-4%
O=C(COc1ccccc1)Nc1nc(-c2cccnc2)cs1	-2	-4	?	-2%	21	?
O=C(c1cc([N+](=O)[O-])ccc1Cl)N1CCN(c2ccccc2)CC1	-3	-6	-18%	8%	-8	22%
CCOc1cc(C=O)ccc1OS(=O)(=O)c1ccc(NC(C)=O)cc1	.	9	18µM*	0%	22	?
O=C1N(Cc2cccnc2)C[C@@H]2C[C@@H](c3ccc(-c4ccccc4)cc3)N3CCC[C@@]123	-5	-8	?	0%	-11	?
Cc1cccc(N(C(=O)Cn2nnc3ccccc32)C(C(=O)NC(C)(C)C)c2ccsc2)c1C (configuration not stated)	-7	-1	16µM*	6%	-13	?
COc1ccc(-c2nc(CS(=O)CC(=O)NC3CCCCCC3)c(C)o2)cc1 (configuration not stated)	1	-1	-6%	3%	-5	-29%
COc1ccc(-c2ccc3c(N)c(C(=O)Nc4cccc(C)c4)sc3n2)cc1	.	.	?	0%	.	16µM*
COc1ccc(C(=O)NC(=S)Nc2cccc(NC(=O)c3ccco3)c2)cc1[N+](=O)[O-]	0	-17	?	-1%	-4	?
COC1=CC(=O)C[C@@H](C)[C@]12Oc1c(Cl)c(OC)cc(OC)c1C2=O	4	0	17µM*	10%[56.1 µM]	-2	?
O=C(/C=C/c1ccc(Cl)cc1Cl)c1ccc[nH]1	.	5	?	5%	-86*	?
COc1cc(/C=C/C(=O)N2CCCN(C(=O)/C=C/c3cc(OC)c(OC)c(OC)c3)CC2)cc(OC)c1OC	.	14	?	0%	-11	2%
CC1(C)CC(=O)C(C=Nc2ccc(O)c(N=CC3=C(O)CC(C)(C)CC3=O)c2)=C(O)C1	9	2	?	-2%	7	16µM*
SMILES	CtBP-E1A blk	Six1-Eya2 blk	TDP1 cell noCPT	TDP1 block	IL1B secr inh	TDP1 cell CPT
CN(c1ccccc1)S(=O)(=O)c1cccc(NC(=O)Cc2n[nH]c(=O)c3ccccc23)c1	-6	-4	12µM*	3%	77	13µM*
CCCCCC(=O)NC(=S)Nc1ccc(N2CCCCC2)c(Cl)c1	-5	0	?	-1%	-4	-27%
C=CCn1c(=O)c(C(=O)Nc2ccc(C)cn2)c(O)c2ccccc21	.	4	18µM*	.	43	?
O=C(N/N=C1/C(=O)c2cccc3cccc1c23)c1ccc(Cl)cc1	-6	-16	4.6µM*	.	0	4.1µM*
O=C(CN1CCN(c2ccccn2)CC1)Nc1cccc(S(=O)(=O)N2CCOCC2)c1	-16	0	-19%	0%	35	?
Cc1ccccc1OCC(=O)NNC(=O)c1ccc(-c2ccccc2)cc1	-2	-6	-29%	-8%	0	-18%
Cc1cc(N(C)C)cc(C)c1/C=C/c1cc[n+](C)c2ccccc12	.	.	0.56µM*	.	.	0.56µM*
O=c1cc(NCCc2ccccc2)c2ccccc2o1	2	9	8.2µM*	-5%	-59*	10µM*
COC(=O)c1ccccc1COc1cccn2c(N(C)Cc3cccs3)c(C)nc12	-5	-17	?	.	-78*	?
CC(OC(=O)c1ccc([N+](=O)[O-])s1)C(=O)Nc1ncc(Cl)cc1Cl (configuration not stated)	6	7	-19%	8%	0	?
Cc1cccc(-c2noc(CN(C(=O)C(c3ccccc3)c3ccccc3)C(C)C)n2)c1	-1	5	16µM*	1%	-16	?
COc1ccc(NC(=S)NCc2cccnc2)cc1	5	7	?	3%	-18	-1%
CN1CCN(C(=O)c2ccc3c(c2)N(Cc2ccc(F)cc2)C(=O)c2ccccc2S3(=O)=O)CC1	.	.	-28%	-1%	.	-15%
CCOC(=O)N1CCN(C(=O)CCN2C(=O)/C(=C\c3ccccc3OC)SC2=S)CC1	11	4	23µM*	5%	21	23µM*
COc1ccc(-c2cc(C(F)(F)F)nc(SCC(=O)N(C)Cc3cnn(C)c3C)n2)cc1OC	-3	-9	16µM*	5%	-4	16µM*
CCOC(=O)C1(Cc2ccccc2C)CCCN(C(=O)CCc2cccnc2)C1 (configuration not stated)	.	9	?	-3%	13	16µM*
Cc1ccc(/C=C/C(=O)NC(=S)N2CCN(c3ccc(F)cc3)CC2)cc1	-4	38	-39%	3%	-1	4%
Cc1ccc(-c2csc(C(O)c3ccccc3)n2)cc1C (configuration not stated)	8	5	?	.	7	?
